# Test results from the supplement of paper PMC10849652.
# Of roughly 7,900 targets only a part is listed; those with a hit were picked by preference. About 0.6% of all pairs of compound and target were hits. A number with no mark means an inactive call.
# What was measured:
# Assay in all cases: log2 fold change, soluble protein after heating vs DMSO (PISA); higher = thermal stabilisation; K562 cells, 10 uM, 30 min; active = over 0.2 and 3.5 SD of the protein, either way, in both replicates (recomputed)
# [1] = compound: C#Cc1cccc(Nc2ncnc3cc(OCCOC)c(OCCOC)cc23)c1 [erlotinib]
# Summary of the method: (§1)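 K562 cells at 2×10^6 cells/mL were treated with 10 μM compound for 30 min. Aliquots were heated for 3 min across 48°C-58°C, pooled, and extracted in PBS with 0.5% NP-40 at 4°C; soluble protein was the supernatant after 21,000xg for 90 min. Soluble protein was quantified by TMTpro 16plex LC-MS/MS with channel sums equalised, and reported as log2 fold change in thermal stability against DMSO controls, with values from duplicates.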
# [2] = compound: C/C(=N\NC(=O)C1=CC(=CC=C1)S(=O)(=O)N2CCOCC2)/C3=C(C=CC(=C3)Cl)O
# Summary of the method: as §1
# [3] = compound: C1=CC(=C(C=C1Cl)C2=NC3=NC=CN=C3C(=N2)NC4=CC=NC=C4)F
# Summary of the method: as §1
# [4] = compound: C1=CC(=CC=C1C2=NC3=C(N2)C=C(C=C3)C(=O)N)OC4=CC=C(C=C4)Cl
# Summary of the method: as §1
# [5] = compound: C1=CC2=C(C=CC(=C2)/C=C\3/C(=O)NC(=NCC4=CC=CS4)S3)N=C1
# Summary of the method: as §1
# [6] = compound: C1=CC2=NC=CN=C2C=C1/C=C/3\C(=O)NC(=O)S3
# Summary of the method: as §1
# [7] = compound: C1=CC=C(C=C1)C2=NC(=C(N2)C3=CC=NC=C3)C4=CC(=C(C=C4)Cl)O
# Summary of the method: as §1
# [8] = compound: C1=CC=C2C(=C1)C3=NNC4=CC=CC(=C43)C2=O
# Summary of the method: as §1
# [9] = compound: C1CCN(C1)C(=O)NC2=CC=CC(=C2)NC3=NC=C(C(=N3)NCCC4=CN=CN4)Br
# Summary of the method: as §1
# [10] = compound: C1CN(CCC1(CC2=CC=C(C=C2)Cl)N)C3=NC=NC4=C3C=CN4
# Summary of the method: as §1
# [11] = compound: C1COCCN1CCN2C3=CC=CC=C3N=C2NC(=O)C4=CC(=CC=C4)[N+](=O)[O-] [IRAK-1-4 Inhibitor I]
# Summary of the method: as §1
# [12] = compound: C=CC(=O)N1CCC[C@@H](n2nc(-c3ccc(Oc4ccccc4)cc3)c3c(N)ncnc32)C1 [ibrutinib]
# Summary of the method: as §1
# [13] = compound: CC(=O)c1cnc2ccc(-c3cc(Cl)c(O)c(Cl)c3)nc2c1N[C@H]1CC[C@H](CN(C)C)CC1
# Summary of the method: as §1
# [14] = compound: CC(C)(C)Cn1c(N)nc2ccc(-c3[nH]c(C(C)(C)C)nc3-c3ccc(F)cc3)nc21 [ralimetinib]
# Summary of the method: as §1
# [15] = compound: CC(C)(O)CC(=O)NCCn1ccc2ncnc(Nc3ccc(Oc4cccc(C(F)(F)F)c4)c(Cl)c3)c21
# Summary of the method: as §1
# [16] = compound: CC(C)C1=C2N=C(C=C(N2N=C1)NCC3=CC=CC=C3)NCCCCCCN
# Summary of the method: as §1
# [17] = compound: CC(C)C[C@@H](C=O)NC(=O)[C@H](CC(C)C)NC(=O)[C@H](CC(C)C)NC(=O)OCc1ccccc1
# Summary of the method: as §1
# [18] = compound: CC(C)N(C[C@H]1O[C@@H](n2cnc3c(N)ncnc32)[C@H](O)[C@@H]1O)[C@H]1C[C@@H](CCc2nc3cc(C(C)(C)C)ccc3[nH]2)C1 [pinometostat]
# Summary of the method: as §1
# [19] = compound: CC1=C(C(CC(=O)N1)C2=CC=C(C=C2)C(F)(F)F)C(=O)NC3=C(C=C4C(=C3)C=NN4)F
# Summary of the method: as §1
# [20] = compound: CC1=C(C2=C(C=C1)C(=O)C3=CC=CC=C3N2CCCN)C
# Summary of the method: as §1
# UniProt Q14693, sequence (Q14693 whole entry, looked up): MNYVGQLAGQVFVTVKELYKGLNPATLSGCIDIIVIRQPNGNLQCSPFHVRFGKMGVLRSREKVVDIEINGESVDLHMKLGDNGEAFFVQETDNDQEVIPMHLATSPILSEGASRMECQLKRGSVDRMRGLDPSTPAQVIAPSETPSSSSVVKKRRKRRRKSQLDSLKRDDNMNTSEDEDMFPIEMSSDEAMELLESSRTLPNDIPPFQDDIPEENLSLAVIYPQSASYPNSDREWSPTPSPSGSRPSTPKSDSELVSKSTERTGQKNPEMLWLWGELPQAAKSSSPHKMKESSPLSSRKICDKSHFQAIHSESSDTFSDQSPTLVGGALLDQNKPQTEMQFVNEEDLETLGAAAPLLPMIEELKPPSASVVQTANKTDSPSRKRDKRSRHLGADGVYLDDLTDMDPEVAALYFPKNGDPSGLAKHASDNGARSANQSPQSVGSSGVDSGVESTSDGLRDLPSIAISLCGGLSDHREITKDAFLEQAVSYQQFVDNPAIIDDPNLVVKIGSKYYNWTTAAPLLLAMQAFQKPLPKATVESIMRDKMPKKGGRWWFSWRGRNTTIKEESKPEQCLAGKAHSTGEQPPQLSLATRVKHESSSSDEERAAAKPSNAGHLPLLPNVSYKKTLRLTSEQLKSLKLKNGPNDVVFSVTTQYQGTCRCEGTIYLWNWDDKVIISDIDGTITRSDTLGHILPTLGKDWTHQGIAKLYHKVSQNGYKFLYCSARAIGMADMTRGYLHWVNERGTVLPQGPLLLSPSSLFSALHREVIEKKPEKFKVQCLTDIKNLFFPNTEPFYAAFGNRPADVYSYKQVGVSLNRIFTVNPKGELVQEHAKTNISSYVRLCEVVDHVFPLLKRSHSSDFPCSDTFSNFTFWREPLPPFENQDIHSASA
# UniProt P27816, sequence (P27816 whole entry, looked up): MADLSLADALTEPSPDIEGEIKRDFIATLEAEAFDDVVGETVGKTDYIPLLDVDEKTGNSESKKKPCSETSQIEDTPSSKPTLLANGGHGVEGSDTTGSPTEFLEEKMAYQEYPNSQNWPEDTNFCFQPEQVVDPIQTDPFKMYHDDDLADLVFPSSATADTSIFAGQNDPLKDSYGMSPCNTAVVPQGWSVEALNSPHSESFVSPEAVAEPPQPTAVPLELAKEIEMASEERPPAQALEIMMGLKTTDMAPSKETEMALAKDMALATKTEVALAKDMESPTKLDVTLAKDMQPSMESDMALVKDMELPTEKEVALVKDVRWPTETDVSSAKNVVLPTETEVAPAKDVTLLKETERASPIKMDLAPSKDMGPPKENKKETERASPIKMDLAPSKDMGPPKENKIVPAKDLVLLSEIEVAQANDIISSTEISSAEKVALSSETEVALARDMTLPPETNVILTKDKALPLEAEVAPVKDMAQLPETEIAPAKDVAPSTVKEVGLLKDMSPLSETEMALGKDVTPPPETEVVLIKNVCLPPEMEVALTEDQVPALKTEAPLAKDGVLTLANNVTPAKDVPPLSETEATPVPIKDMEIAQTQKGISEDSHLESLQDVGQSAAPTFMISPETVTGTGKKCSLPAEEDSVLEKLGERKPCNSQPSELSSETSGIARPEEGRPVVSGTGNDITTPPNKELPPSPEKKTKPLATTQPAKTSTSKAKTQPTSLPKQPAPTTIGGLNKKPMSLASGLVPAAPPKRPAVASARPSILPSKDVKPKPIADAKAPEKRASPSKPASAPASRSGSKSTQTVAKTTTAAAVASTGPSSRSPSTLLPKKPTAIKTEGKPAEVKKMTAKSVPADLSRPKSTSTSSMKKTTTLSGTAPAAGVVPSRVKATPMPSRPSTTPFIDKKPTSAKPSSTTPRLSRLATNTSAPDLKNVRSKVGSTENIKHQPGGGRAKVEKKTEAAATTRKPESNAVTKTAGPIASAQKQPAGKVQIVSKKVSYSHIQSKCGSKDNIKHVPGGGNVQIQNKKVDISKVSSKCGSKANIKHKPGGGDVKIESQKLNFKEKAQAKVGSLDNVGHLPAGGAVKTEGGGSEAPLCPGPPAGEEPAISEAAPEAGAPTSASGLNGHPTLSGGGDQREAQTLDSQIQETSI
# UniProt Q16644, sequence (Q16644 whole entry, looked up): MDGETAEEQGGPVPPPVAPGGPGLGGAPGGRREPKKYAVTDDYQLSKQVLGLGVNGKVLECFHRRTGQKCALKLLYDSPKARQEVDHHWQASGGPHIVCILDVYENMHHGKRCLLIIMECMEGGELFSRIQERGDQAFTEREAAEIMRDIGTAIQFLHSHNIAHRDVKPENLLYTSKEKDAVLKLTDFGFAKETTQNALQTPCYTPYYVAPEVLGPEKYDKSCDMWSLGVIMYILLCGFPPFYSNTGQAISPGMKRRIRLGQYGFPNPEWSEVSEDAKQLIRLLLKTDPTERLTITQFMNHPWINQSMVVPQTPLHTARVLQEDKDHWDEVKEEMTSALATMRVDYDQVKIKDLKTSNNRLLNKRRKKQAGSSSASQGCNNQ
# UniProt Q6P1A2, sequence (Q6P1A2 whole entry, looked up): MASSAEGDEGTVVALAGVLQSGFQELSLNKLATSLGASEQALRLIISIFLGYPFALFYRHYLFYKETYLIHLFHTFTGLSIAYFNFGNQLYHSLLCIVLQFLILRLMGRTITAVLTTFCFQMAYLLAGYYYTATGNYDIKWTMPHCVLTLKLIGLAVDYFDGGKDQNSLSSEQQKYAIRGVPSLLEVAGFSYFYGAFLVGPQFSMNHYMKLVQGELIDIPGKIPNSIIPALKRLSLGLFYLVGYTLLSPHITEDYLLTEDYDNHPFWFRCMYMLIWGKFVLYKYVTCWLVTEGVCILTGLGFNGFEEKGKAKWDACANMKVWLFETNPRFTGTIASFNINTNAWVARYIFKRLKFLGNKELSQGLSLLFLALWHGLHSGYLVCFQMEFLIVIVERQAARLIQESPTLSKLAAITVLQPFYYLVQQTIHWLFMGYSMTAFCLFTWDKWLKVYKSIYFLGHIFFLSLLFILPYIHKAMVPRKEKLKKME
# UniProt P13473, sequence (P13473 whole entry, looked up): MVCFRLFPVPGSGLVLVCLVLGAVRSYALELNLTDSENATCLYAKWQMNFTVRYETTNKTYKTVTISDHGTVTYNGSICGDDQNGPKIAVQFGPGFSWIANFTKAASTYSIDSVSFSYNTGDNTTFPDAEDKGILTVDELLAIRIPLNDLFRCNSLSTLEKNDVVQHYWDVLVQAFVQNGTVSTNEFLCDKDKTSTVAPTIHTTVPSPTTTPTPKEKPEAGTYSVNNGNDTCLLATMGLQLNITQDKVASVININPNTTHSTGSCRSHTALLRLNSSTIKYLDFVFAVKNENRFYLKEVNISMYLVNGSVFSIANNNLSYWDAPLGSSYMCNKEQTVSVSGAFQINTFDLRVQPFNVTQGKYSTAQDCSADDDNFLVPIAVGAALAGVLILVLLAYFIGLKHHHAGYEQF
# UniProt P23276, sequence (P23276 whole entry, looked up): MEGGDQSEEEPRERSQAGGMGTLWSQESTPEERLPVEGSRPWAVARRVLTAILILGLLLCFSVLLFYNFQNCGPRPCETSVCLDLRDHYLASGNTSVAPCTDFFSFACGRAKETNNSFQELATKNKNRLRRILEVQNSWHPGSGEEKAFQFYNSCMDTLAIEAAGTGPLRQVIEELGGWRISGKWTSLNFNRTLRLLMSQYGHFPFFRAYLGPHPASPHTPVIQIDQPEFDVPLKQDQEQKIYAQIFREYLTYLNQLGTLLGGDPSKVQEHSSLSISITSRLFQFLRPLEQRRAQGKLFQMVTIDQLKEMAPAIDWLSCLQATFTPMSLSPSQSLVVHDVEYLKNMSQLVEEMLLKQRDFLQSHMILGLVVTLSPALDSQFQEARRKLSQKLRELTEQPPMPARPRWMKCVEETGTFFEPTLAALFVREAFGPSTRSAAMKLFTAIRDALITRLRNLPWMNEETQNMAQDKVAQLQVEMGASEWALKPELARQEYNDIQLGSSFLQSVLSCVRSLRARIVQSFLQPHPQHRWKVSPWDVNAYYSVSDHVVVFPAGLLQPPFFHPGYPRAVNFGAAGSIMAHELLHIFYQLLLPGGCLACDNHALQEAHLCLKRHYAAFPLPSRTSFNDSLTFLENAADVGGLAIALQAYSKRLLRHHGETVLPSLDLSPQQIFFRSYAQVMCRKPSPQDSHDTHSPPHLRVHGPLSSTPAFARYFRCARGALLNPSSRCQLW
# UniProt Q9H3F6, sequence (Q9H3F6 whole entry, looked up): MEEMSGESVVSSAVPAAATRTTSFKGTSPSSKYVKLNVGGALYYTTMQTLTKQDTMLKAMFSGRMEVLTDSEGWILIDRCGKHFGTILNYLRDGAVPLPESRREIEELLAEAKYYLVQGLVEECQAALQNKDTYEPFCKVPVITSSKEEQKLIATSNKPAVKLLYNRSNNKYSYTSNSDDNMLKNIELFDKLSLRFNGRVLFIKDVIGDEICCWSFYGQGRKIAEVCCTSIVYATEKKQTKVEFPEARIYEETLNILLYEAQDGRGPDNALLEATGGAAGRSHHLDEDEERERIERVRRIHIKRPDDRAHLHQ
# UniProt Q8NC54, sequence (Q8NC54 whole entry, looked up): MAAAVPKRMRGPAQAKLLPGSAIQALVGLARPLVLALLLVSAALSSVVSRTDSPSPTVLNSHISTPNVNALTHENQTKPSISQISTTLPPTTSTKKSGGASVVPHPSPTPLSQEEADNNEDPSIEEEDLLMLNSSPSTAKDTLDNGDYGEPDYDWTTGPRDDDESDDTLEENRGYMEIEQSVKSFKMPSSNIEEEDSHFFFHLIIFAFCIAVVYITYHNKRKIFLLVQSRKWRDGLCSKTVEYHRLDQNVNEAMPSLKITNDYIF
# UniProt Q96AQ8, sequence (Q96AQ8 whole entry, looked up): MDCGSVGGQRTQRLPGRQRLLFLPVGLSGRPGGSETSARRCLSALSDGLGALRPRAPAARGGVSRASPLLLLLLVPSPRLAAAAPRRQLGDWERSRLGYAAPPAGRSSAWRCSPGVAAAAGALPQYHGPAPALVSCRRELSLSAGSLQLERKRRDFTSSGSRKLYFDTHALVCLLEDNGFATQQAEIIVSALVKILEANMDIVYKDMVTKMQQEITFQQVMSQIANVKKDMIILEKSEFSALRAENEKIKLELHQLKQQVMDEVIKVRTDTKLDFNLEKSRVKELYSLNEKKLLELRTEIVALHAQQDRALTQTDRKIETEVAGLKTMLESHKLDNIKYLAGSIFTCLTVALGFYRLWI
Target,log2 fold change [1],log2 fold change [2],log2 fold change [3],log2 fold change [4],log2 fold change [5],log2 fold change [6],log2 fold change [7],log2 fold change [8],log2 fold change [9],log2 fold change [10],log2 fold change [11],log2 fold change [12],log2 fold change [13],log2 fold change [14],log2 fold change [15],log2 fold change [16],log2 fold change [17],log2 fold change [18],log2 fold change [19],log2 fold change [20]
KCT2 (UniProt Q8NC54),0.069,0.019,0.064,0.061,-0.005,0.075,0.096,-0.005,-0.028,0.056,0.039,0.029,-0.04,-0.014,0.004,-0.118,-0.011,0.009,0.035,-0.035
LPIN1 isoform 7 (UniProt Q14693),0.027,0.068,0.059,-0.043,-0.001,-0.102,-0.031,0.015,-0.033,0.025,0.035,0.029,-0.379 (active),0.016,-0.033,-0.054,0.046,0.082,0.092,0.006
MAPKAPK3 (UniProt Q16644),0.034,-0.012,0.431 (active),-0.041,0.024,-0.069,0.256,0.029,0.021,-0.054,0.031,0.006,0.332 (active),0.413 (active),-0.103,-0.121,-0.151,-0.039,-0.008,0.045
LUC7L (UniProt Q9NQ29),-0.084,0.043,-0.092,0.114,-0.062,-0.003,-0.105,-0.016,-0.016,-0.035,-0.098,0.027,-0.137,0.009,0.08,-0.007,0.021,0.101,0.083,-0.056
MAP2K2 (UniProt P36507),0.021,-0.005,0.05,-0.001,0.054,-0.005,-0.058,-0.029,-0.003,0.016,0.045,0.012,-0.496 (active),0.105,-0.065,-0.02,0.056,0.003,0.011,-0.001
ILF3 isoform 7 (UniProt Q12906),-0.068,-0.084,-0.266,-0.004,-0.049,0.099,-0.061,-0.01,0.054,-0.186,-0.098,0.014,0.172,0.067,0.086,0.338,0.001,0.134,0.006,0.218
"LRBA, A0A494BZW2",0.111,0.022,0.283,0.124,-0.055,0.061,-0.105,-0.013,0.097,0.189,0.02,0.018,-0.009,0.01,0,-0.436,0.041,0.076,0.006,-0.237
MCUR1 (UniProt Q96AQ8),-0.012,-0.03,0.055,0.003,0.053,-0.006,0.102,0.005,-0.023,0.063,0.011,0.041,-0.077,0.118,-0.018,0.065,-0.242 (active),-0.059,0.015,-0.002
KLC2 (UniProt Q9H0B6),0.036,0.063,0.008,-0.044,0.078,0.025,-0.039,0.006,-0.063,-0.007,-0.035,-0.024,-0.309 (active),0.041,-0.02,-0.107,0.083,0.023,-0.03,0.133
KCTD10 (UniProt Q9H3F6),-0.041,0.159,-0.051,0.014,-0.021,0.049,-0.171,0.045,-0.027,-0.055,0.01,0.024,-0.037,-0.049,0.043,0.277 (active),-0.02,-0.021,-0.017,-0.034
LAMP2 (UniProt P13473),0.035,0,0.088,0.031,0.002,0.101,-0.013,-0.01,-0.013,0.039,0.063,0.042,-0.083,-0.12,-0.007,-0.033,0.004,-0.077,-0.139,0.066
MAP4 (UniProt P27816),0.003,-0.041,0.006,-0.009,-0.039,0.011,-0.007,-0.02,-0.025,0.015,0.003,0,0.012,0.025,0.012,0.076,0.019,0.001,0.006,0.08
IMMT isoform 2 (UniProt Q16891),-0.057,0.043,0.051,-0.022,-0.07,-0.021,-0.026,0.021,0.007,0.047,0.053,-0.011,0.022,0.054,0.051,0.015,-0.028,0.058,0.035,-0.106
KEL (UniProt P23276),0.011,0.042,0.008,0.13,-0.005,0.147,-0.029,-0.067,-0.013,-0.001,-0.001,0.052,-0.028,-0.011,0.054,0.025,-0.102,-0.02,-0.006,0.041
LPCAT3 (UniProt Q6P1A2),-0.062,0.028,0.032,0.07,0.152,0.071,0.211,0.014,0.059,0.002,0.014,-0.034,0.099,0.009,0.148,-0.65 (active),-0.004,0.083,-0.004,0.03
